Measurements from PubChem BioAssay (Tox21).
Where “and” joins values, the source holds several entries; their conditions need not be identical. Equal values may be shown once. Records with an inconclusive call do not appear. Where a call stands in place of a potency, no number is given. A structure can be active in one record and inactive in another. Calls of active or inactive are those of the source. Unless noted, the call rests on the fitted dose curve.

Experiments:
[1] = Nuclear factor erythroid 2-related factor 2/antioxidant responsive element (Nrf2/ARE) small molecule agonists: qHTS cell viability counter screen in human keratinocytes (AID 1919968; active means well fitted cell-killing curve with a large enough effect in the repeat runs; further: nearly all actives have a fitted effect of over 55% in size)
Summary of the method: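 Seed 1,500 KeratinoSens cells per well, then incubate 5 h at 37 C/5% CO2. Add compounds in DMSO and incubate 23 h. Add CellTiter-Fluor, wait 1 h and read fluorescence.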

[2] = Nuclear factor erythroid 2-related factor 2/antioxidant responsive element (Nrf2/ARE) small molecule agonists: luciferase reporter gene qHTS assay in human keratinocytes (AID 1919969); further: nearly all actives have a fitted effect of over 35% in size; further: potency means the concentration at half of the fitted maximal effect
[3] = target: Gonadotropin-releasing hormone receptor (Homo sapiens) (UniProt P30968); assay: Human gonadotropin-releasing hormone receptor (GnRHR) small molecule agonists, calcium flux assay in GnRHR-HEK293 cells (AID 1920063); further: nearly all actives have a fitted effect of over 35% in size; further: potency means the concentration at half of the fitted maximal effect
Gonadotropin-releasing hormone receptor (Homo sapiens), sequence (P30968 whole entry, looked up): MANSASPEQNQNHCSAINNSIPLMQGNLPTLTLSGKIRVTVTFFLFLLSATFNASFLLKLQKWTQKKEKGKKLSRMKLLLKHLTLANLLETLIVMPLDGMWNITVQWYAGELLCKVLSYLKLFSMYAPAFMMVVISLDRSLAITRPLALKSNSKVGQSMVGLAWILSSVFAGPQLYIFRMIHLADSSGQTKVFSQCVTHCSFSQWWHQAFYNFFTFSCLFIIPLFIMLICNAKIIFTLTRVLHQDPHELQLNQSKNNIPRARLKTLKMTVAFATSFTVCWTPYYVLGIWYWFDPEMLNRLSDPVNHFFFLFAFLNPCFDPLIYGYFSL
Summary of the method: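 Cells: HEK293 stably expressing human GnRHR. Steps: overnight (18 h) culture, 1 h calcium dye loading at 37 C, compound addition, kinetic fluorescence read at 480/540 nm. Each compound tested at 15 concentrations in triplicate.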

[4] = G protein-coupled receptor (GPCR) small molecule agonists, calcium flux assay: HEK293 wild type cell line counter screen (AID 1920065)
Summary of the method: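 Counter-screen of the Tox21 10K library for non-specific calcium release: dye-loaded cells received compounds in DMSO and were monitored by kinetic fluorescence (480/540 nm, 3 min). Fifteen concentrations, run in triplicate.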

[5] = p53 small molecule agonists, cell-based qHTS assay with human liver microsomes (AID 1963577)
Summary of the method: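 p53RE-bla cells, 4,000/well, compound added after 5 h, with human liver microsomes 0.5 mg/mL and NADPH 0.5 mg/mL final; 16 h at 37 C, then LiveBLAzer 2 h RT, fluorescence.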

[6] = p53 small molecule agonists, cell-based qHTS assay with rat liver microsomes (AID 1963578)
Summary of the method: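 p53RE-bla cells, 4,000/well, pre-incubated 5 h, then given compounds plus rat liver microsomes (0.5 mg/mL final) and NADPH (0.5 mg/mL final). Incubation 16 h at 37 C; beta-lactamase reporter read by LiveBLAzer fluorescence after 2 h at room temperature.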

[7] = p53 small molecule agonists, cell-based qHTS assay with rat liver microsomes: qHTS cell viability counter screen (AID 1963580); further: nearly all actives have a fitted effect of over 45% in size
Summary of the method: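 Intracellular ATP, by CellTiter-Glo luminescence, defines viability. HCT-116 p53RE-bla cells, 4,000 per well, were compound-treated in the presence of rat liver microsomes and NADPH for 16 h at 37 C.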

[8] = p53 small molecule agonists, cell-based qHTS assay: qHTS cell viability counter screen (AID 1963581); further: nearly all actives have a fitted effect of over 45% in size
Summary of the method: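 Cells: HCT-116 with p53 response element-driven beta-lactamase. Treatment: 16 h, 37 C, compounds in DMSO. Read: CellTiter-Glo luminescence after 30 min RT.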

[9] = p53 small molecule agonists, cell-based qHTS assay (AID 1963582; active means well fitted activation curve with a large enough effect in the signal ratio in the repeat runs, not every such curve was filed as active; the % refers to the signal ratio)
Summary of the method: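 Quantitative HTS in p53RE-bla cells: after a 5 h settling period, compounds delivered in DMSO were left on cells for 16 h at 37 C, and reporter induction was measured as fluorescence following 2 h substrate loading.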

[10] = target: 5-hydroxytryptamine receptor 2A (Homo sapiens) (UniProt P28223); assay: 5-hydroxytryptamine receptor 2A (HTR2A) small molecule antagonists, cell-based qHTS assay (AID 1963586); further: nearly all actives have a fitted effect of over 45% in size
5-hydroxytryptamine receptor 2A (Homo sapiens), sequence (P28223 whole entry, looked up): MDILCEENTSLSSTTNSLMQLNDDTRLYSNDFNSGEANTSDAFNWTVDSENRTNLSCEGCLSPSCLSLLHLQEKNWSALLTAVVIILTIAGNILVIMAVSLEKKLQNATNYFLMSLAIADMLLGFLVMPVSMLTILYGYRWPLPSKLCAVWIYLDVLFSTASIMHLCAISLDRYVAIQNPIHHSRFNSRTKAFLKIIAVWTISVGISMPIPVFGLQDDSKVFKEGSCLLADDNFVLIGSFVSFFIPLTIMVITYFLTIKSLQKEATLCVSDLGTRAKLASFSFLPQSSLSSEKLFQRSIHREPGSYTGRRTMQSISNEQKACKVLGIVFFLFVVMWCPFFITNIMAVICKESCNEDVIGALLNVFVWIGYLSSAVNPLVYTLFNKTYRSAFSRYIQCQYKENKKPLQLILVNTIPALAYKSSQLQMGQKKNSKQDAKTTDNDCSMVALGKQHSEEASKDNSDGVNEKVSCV
Summary of the method: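 Antagonist-mode intracellular calcium assay: DOI (4 nM) added after 5 min compound pre-incubation at room temperature to dye-loaded HTR2A-CHO cells. Fluorescence followed for 3 min, sampled every second.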

[11] = target: 5-hydroxytryptamine receptor 2A (Homo sapiens) (UniProt P28223); assay: 5-hydroxytryptamine receptor 2A (HTR2A) small molecule agonists, cell-based qHTS assay (AID 1963587); further: nearly all actives have a fitted effect of over 30% in size; further: potency means the concentration at half of the fitted maximal effect
Summary of the method: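 Kinetic calcium-flux fluorescence (2 min, 1 sec intervals) after compound addition in agonist mode. HTR2A-CHO cells were cultured 18 h, then dye-loaded 1 h at 37 C.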

[12] = target: Muscarinic acetylcholine receptor M1 (Homo sapiens) (UniProt P11229); assay: Cholinergic receptor muscarinic 1 (CHRM1) small molecule antagonists, cell-based qHTS assay (AID 1963588); further: nearly all actives have a fitted effect of over 40% in size
Muscarinic acetylcholine receptor M1 (Homo sapiens), sequence (P11229 whole entry, looked up): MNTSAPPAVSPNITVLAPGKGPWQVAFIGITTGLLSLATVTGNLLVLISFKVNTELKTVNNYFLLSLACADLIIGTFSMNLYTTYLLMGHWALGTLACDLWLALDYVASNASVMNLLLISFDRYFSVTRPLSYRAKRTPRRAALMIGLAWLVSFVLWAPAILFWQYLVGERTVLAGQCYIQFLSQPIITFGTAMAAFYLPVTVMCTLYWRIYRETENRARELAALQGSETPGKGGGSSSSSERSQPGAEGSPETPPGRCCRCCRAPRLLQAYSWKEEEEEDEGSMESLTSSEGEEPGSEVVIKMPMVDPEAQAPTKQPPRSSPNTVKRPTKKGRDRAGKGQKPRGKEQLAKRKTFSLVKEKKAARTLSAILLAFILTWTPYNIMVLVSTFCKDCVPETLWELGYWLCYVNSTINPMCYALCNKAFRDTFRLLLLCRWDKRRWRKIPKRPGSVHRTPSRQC
Summary of the method: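 CHRM1-CHO calcium-flux assay, antagonist mode. Cells were seeded 18 h, dye-loaded 1 h at 37 C and given compound for 5 min at RT, then acetylcholine was added at 50nM. FDSS fluorescence was read 3 min; 15 concentrations, three runs.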

[13] = target: Muscarinic acetylcholine receptor M1 (Homo sapiens) (UniProt P11229); assay: Cholinergic receptor muscarinic 1 (CHRM1) small molecule agonists, cell-based qHTS assay (AID 1963589); further: nearly all actives have a fitted effect of over 35% in size; further: potency means the concentration at half of the fitted maximal effect
Summary of the method: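 Agonist-mode qHTS in CHO cells stably carrying human muscarinic M1. Intracellular calcium is tracked by fluorescence every second after compound transfer; each compound runs at 15 concentrations in three independent runs.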

[14] = cAMP Responsive Elements (CRE) small molecule agonists, cell-based qHTS assay (AID 1963590)
Summary of the method: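 Agonist mode qHTS in CRE-bla HEK 293T cells: compounds dosed from DMSO for 3 h at 37 C/5% CO2, followed by LiveBLAzer B/G FRET substrate for 2 h at room temperature.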

[15] = cAMP Responsive Elements (CRE) small molecule antagonists, cell-based qHTS assay (AID 1963591; active means well fitted inhibition curve with a large enough effect in the signal ratio in the repeat runs, not every such curve was filed as active; the % refers to the signal ratio)
Summary of the method: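 Antagonist mode: test compounds are co-incubated with the adenylyl cyclase activator NKH477 (0.25 uM final) on CRE-bla HEK293T cells for 3 h at 37 °C, followed by LiveBLAzer substrate loading.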

[16] = target: Beta-2 adrenergic receptor (Homo sapiens) (UniProt P07550); assay: Adrenergic beta2 receptor (ADRB2) small molecule antagonists, cell-based qHTS assay (AID 1963592); further: series mostly up to about 92 µM; nearly all actives have a fitted effect of over 50% in size
Beta-2 adrenergic receptor (Homo sapiens), sequence (P07550 whole entry, looked up): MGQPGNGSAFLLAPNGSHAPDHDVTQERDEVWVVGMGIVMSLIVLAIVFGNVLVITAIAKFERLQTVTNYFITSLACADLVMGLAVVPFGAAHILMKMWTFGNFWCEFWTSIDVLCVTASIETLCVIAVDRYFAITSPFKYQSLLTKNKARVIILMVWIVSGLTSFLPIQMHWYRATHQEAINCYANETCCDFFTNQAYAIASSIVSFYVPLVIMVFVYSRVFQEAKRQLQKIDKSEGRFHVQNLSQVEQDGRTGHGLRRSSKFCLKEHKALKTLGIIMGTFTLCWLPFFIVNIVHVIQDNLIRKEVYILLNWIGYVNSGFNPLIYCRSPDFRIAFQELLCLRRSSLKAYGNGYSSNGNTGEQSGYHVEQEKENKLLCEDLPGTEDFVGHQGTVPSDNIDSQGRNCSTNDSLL
Summary of the method: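 Cells (CHO, stable ADRB2 overexpression) incubated 18-20hr at 37C; compounds added from DMSO; agonist mix (1nM isoproterenol, 100uM IBMX, 25uM Ro-20-1724) added; 0.5hr RT; d2-cAMP and anti-cAMP-cryptate added; 1hr RT; 665/615 nm read.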

[17] = target: D(2) dopamine receptor (Homo sapiens) (UniProt P14416); assay: Dopamine D2 receptor (DRD2) small molecule agonists, cell-based qHTS assay (AID 1963594); further: nearly all actives have a fitted effect of over 35% in size
D(2) dopamine receptor (Homo sapiens), sequence (P14416 whole entry, looked up): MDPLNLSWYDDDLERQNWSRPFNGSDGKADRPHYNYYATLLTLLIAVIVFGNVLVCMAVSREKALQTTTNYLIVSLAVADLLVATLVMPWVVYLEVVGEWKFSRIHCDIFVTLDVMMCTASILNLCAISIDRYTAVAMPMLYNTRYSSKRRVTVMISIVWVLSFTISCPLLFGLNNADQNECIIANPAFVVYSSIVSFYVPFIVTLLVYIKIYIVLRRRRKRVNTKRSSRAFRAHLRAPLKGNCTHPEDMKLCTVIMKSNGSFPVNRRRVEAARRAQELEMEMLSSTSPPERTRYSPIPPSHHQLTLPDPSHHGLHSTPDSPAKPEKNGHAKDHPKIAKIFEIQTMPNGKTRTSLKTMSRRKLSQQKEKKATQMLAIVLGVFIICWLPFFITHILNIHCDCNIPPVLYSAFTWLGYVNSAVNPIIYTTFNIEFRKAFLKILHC
Summary of the method: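 cAMP accumulation in DRD2-HEK293 cells measured by HTRF after 1 h detection; compounds added 10 min before NKH477 (200nM […]) forskolin-analogue stimulation, 30 min at room temperature, with Ro20-1724 present at 0.1 mM final.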

[18] = target: D(2) dopamine receptor (Homo sapiens) (UniProt P14416); assay: Dopamine D2 receptor (DRD2) small molecule antagonists, cell-based qHTS assay (AID 1963595; active means well fitted inhibition curve with a large enough effect in the signal ratio in the repeat runs, with a control signal flat; the % refers to the signal ratio)
Summary of the method: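 DRD2-HEK293; 0.1 mM Ro20-1724; cpd 10 min RT; NKH477 200 nM + quinpirole 12 nM, 30 min RT; HTRF cAMP (cAMP-d2/anti-cAMP cryptate), 665/620 nm ratio after 1 h.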

[19] = p53 small molecule agonists, cell-based qHTS assay with human liver microsomes: qHTS cell viability counter screen (AID 1963579); further: nearly all actives have a fitted effect of over 45% in size
Summary of the method: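 p53RE-bla cells, 4,000/well, dosed 5 hours after plating, with human liver microsomes (0.5 mg/mL final) plus NADPH (0.5 mg/mL final), 16 hours at 37 C. Viability read as CellTiter-Glo luminescence after 30 min at room temperature.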

[20] = target: Beta-2 adrenergic receptor (Homo sapiens) (UniProt P07550); assay: Adrenergic beta2 receptor (ADRB2) small molecule agonists, cell-based qHTS assay (AID 1963593);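 further: CHO cells stably overexpressing human ADRB2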
Summary of the method: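 CHO cells stably over-expressing ADRB2 were plated overnight at 37C, then dosed with compounds plus a stimulation mix containing 100uM IBMX and 25uM Ro-20-1724 for 0.5hr at room temperature. cAMP was measured by HTRF competition, 1hr.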

SMILES | Potency [1] | Potency [2] | Potency [3] | Potency [4] | Potency [5] | Potency [6] | Potency [7] | Potency [8] | Potency [9] | Potency [10] | Potency [11] | Potency [12] | Potency [13] | Potency [14] | Potency [15] | Potency [16] | Potency [17] | Potency [18] | Potency [19] | Potency [20]
CC(C)c1ccc(C=O)cc1 | inactive | inactive | inactive | inactive | inactive | inactive | inactive | inactive | inactive | inactive | inactive | inactive | inactive | inactive | inactive | inactive | inactive | inactive |  | 
CCN(CC#N)c1cccc(C)c1 | inactive | inactive | inactive | inactive | inactive | inactive |  | inactive |  | inactive | inactive |  | inactive | inactive | inactive | inactive | inactive | inactive | inactive | inactive
OCCc1ccccn1 | inactive | inactive | inactive | inactive | inactive | inactive |  | inactive | inactive | inactive | inactive | inactive | inactive | inactive | inactive | inactive | inactive |  | inactive | 
CCOC(C)(C)C | inactive | inactive | inactive | inactive | inactive | inactive | inactive | inactive |  | inactive |  | inactive | inactive | inactive | inactive | inactive | inactive | inactive | inactive | inactive
CSc1ccc(C(=O)c2[nH]c(=O)[nH]c2C)cc1 | inactive | inactive | inactive | inactive | inactive | inactive | inactive | inactive | inactive | inactive | inactive |  | inactive | inactive | inactive | inactive | inactive | inactive | inactive | 
Nc1ccccc1N | inactive | 31.4 µM (active) and 7.7 µM (active) | 35.5 µM (active) | inactive | inactive | inactive | inactive | inactive | inactive | inactive | 50.1 µM (active) and 30.9 µM (active) | inactive | 56.2 µM (active) and inactive |  |  | inactive | inactive | inactive | inactive | 
O=C(O)c1cc(N=Nc2ccc(S(=O)(=O)Nc3ccccn3)cc2)ccc1O | inactive | inactive | inactive | inactive | inactive | inactive | inactive |  | inactive |  |  |  |  | inactive | inactive |  | inactive |  | inactive | inactive
C=CCCCCCCCCCCCC | inactive | inactive | inactive | inactive | inactive | inactive | inactive | inactive | inactive | inactive | inactive | inactive |  | inactive | inactive | inactive | inactive | inactive | inactive | inactive
CC1=C(O)C(=O)OC1C (configuration not stated) | inactive | inactive | inactive | inactive | inactive | inactive | inactive | inactive | inactive | inactive | inactive | inactive |  | inactive | inactive | inactive | inactive |  | inactive | inactive
C=CC(=O)NCOCC(C)C | inactive | inactive | inactive | inactive | inactive | inactive | inactive | inactive | inactive | inactive | inactive | inactive | inactive | inactive | inactive |  | inactive | inactive | inactive | inactive
C=CC(C)(O)CC/C=C(/C)CCC=C(C)C (configuration not stated) | inactive | inactive | inactive | inactive | inactive | inactive | inactive | inactive | inactive | inactive | inactive |  | inactive | inactive | inactive | inactive | inactive | inactive | inactive | 
Fc1c(F)c(F)c(Br)c(F)c1F | inactive | inactive | inactive | inactive | inactive | inactive |  | inactive | inactive | inactive | inactive | inactive |  |  | inactive | inactive | inactive | inactive | inactive | 
C1COCCO1 | inactive | inactive | inactive | inactive | inactive | inactive |  |  | inactive | inactive | inactive | inactive | inactive | inactive |  | inactive |  | inactive |  | 
O=C1OCCO1 | inactive | inactive | inactive | inactive | inactive | inactive | inactive | inactive | inactive |  | inactive | inactive | inactive |  | inactive | inactive | inactive | inactive | inactive | 
N#CCN(CC#N)CCN(CC#N)CC#N | inactive | inactive | inactive | inactive | inactive | inactive | inactive | inactive |  | inactive |  | inactive | inactive | inactive | inactive | inactive | inactive | inactive | inactive | inactive
